The source of these data is PubChem BioAssay AID372 (MTDP, 2006).

Out of some 100,000 compounds screened, about 770 (0.77%) were called active. Many of the other results were omitted from the sample, so actives are more common in it than they were. Values without a mark were called inactive. Rule as the data show it: active = inhibition above about 50%; inactive = the rest.

In the experiment the target is Gag-Pol polyprotein (Human immunodeficiency virus type 1 group M subtype B (isolate HXB2)) (UniProt P04585). The experiment is described as follows: RNase H inhibition, HIV 1 Gag Pol polyprotein, FRET biochemical assay, screening (AID 372). The settings on record: HIV-1 RT RNase H, FRET RNA/DNA substrate fluorescence; at 10 µM; hits give high values.
As for `CC(=O)c1cccc(NC(=O)/C(=C/c2ccc(Br)cc2)NC(=O)c2ccccc2)c1`, the inhibition is 6%.

In the case of `Cc1c(O)ccc2c(=O)c(-c3ccccc3Cl)coc12`, the inhibition is 9%.

Take `CC(C)C1=CC(=NS(=O)(=O)c2ccc(Cl)cc2)C=C(C(C)C)C1=O`: the inhibition was 5%.

For the molecule `O=C(N/N=C/c1ccc(/C=N/NC(=O)c2cccc([N+](=O)[O-])c2)cc1)c1cccc([N+](=O)[O-])c1`, the inhibition is 12%.

Regarding `O=C(O)C1Nc2c(cccc2[N+](=O)[O-])C2C=CCC12` (stereo unspecified), the inhibition was 17%.

On to `O=C1NC(=S)S/C1=C\c1cn(Cc2ccc(Cl)cc2)c2ccccc12`, for which the inhibition was 31%.

`CCc1c(C)sc(NC(=O)C2CCCCC2C(=O)O)c1C(N)=O` (stereo unspecified): the inhibition was 48%.

Take `Cc1c(N2C(=O)S/C(=C\c3ccc([N+](=O)[O-])cc3)C2=O)c(=O)n(-c2ccccc2)n1C`: the inhibition was 3%.

As to `O=C(Nc1ccccc1)c1ccc2c(c1)C(=O)N(c1cccc(N3C(=O)c4ccc(C(=O)Nc5ccccc5)cc4C3=O)n1)C2=O`, the inhibition is 8%.

For `CC(=O)N1c2ccccc2C(C)=CC1(C)C`, the inhibition is 3%.

As for `COc1ccc(/C=C/C(=O)c2c(-c3ccccc3)c3cc(Cl)ccc3[nH]c2=O)cc1OC`, the inhibition was 11%.

`Cc1cc(/C=C2\NC(=O)NC2=O)c(C)n1-c1cccc([N+](=O)[O-])c1`: the inhibition is 29%.

Consider `O=C(Nc1c(-c2ccccc2)c2cc(Br)ccc2[nH]c1=O)c1cccc(Cl)c1`, for which the inhibition was 23%.

In the case of `O=C(Nc1nccs1)c1ccc(N2C(=O)c3cccc([N+](=O)[O-])c3C2=O)cc1`, the inhibition was 56% (active).

Take `CCN(CC)C(=O)C1CN(S(=O)(=O)c2ccccc2)CCN1S(=O)(=O)c1ccccc1` (stereo unspecified): the inhibition was 54% (active).

On to `CCc1ccc2oc(-c3ccc(NC(=O)c4sc5ccccc5c4Cl)cc3)nc2c1`, for which the inhibition was 50% (active).

Turning to `CCOc1cc(C=O)cc(Cl)c1OCc1ccc([N+](=O)[O-])cc1`, the inhibition was 54% (active).

Take `O=C(O)c1ccc(-c2ccc(/C=C3\SC(=S)N(c4ccc([N+](=O)[O-])cc4)C3=O)o2)cc1`: the inhibition is 49%.

`CCOC(=O)c1ccc(NC(=O)CSc2nnnn2-c2c(C)cc(C)cc2C)cc1`: the inhibition was 55% (active).

`O=C1c2ccccc2NC(c2ccccc2F)N1c1ccc(Cl)cc1` (stereo unspecified): the inhibition is 5%.

As to `COc1ccc(OCC(=O)Nc2ccc(-c3nc4cc(C)ccc4o3)cc2)cc1`, the inhibition was 19%.

Regarding `COc1cc(C=O)ccc1OCCOc1cccc(Oc2ccccc2)c1`, the inhibition is 21%.

Consider `CCN(CC)CCOc1ccccc1C`, for which the inhibition was 3%.

`Cc1ccc(/C=C2\SC(=S)N(CCC(=O)Nc3nccs3)C2=O)cc1`: the inhibition was 51% (active).

For `O=C(O/N=C(/c1ccccc1)c1ccncc1)c1ccc(Cl)cc1Cl`, the inhibition was 18%.

For `COC(=O)CN1C(=O)c2cccc3cccc(c23)C1=O`, the inhibition is 7%.

With `O=C(/C=C/c1ccc(Cl)cc1)NC(=S)Nc1ccc(NC(=O)c2cccs2)cc1`, the inhibition was 24%.

Take `Cc1ccc(S(=O)(=O)N(CC(O)CN(CC(C)C)CC(C)C)c2cccc(C)c2)cc1` (stereo unspecified): the inhibition is 9%.

On to `COc1ccccc1C(=O)NC(=S)Nc1cc(-c2nc3ccccc3o2)ccc1C`, for which the inhibition is 10%.

With `N#C/C(=C\c1ccc(-c2ccccc2)o1)C(=O)NCc1ccccc1`, the inhibition was 16%.

Take `O=c1/c(=C/c2ccc(-c3ccccc3Cl)o2)sc2nc3ccccc3n12`: the inhibition is 3%.

For the molecule `CC(C)(C)N(Cc1ccccc1)C(=O)CCN1C(=O)/C(=C\c2cccs2)SC1=S`, the inhibition is 12%.

Consider `N#C/C(=C/c1cccc2ccccc12)c1ccc([N+](=O)[O-])cc1`, for which the inhibition is 36%.

As to `CCOC(=O)c1c(N)n(CCOC)c2nc3ccccc3nc12`, the inhibition was 0%.

Turning to `O=[N+]([O-])c1ccc2nc3c([nH]c4ccccc43)c(Cl)c2c1`, the inhibition is 58% (active).

With `CCOc1ccc(-n2sc3c(c2=S)-c2ccc(OC)cc2NC3(C)C)cc1`, the inhibition is 2%.

With `CC(=O)c1cccc(NC(=O)/C(=C\c2ccc(Br)cc2)NC(=O)c2ccc(C)cc2)c1`, the inhibition is 42%.

As for `Cc1cccc(OCCn2cc(C=C3C(=O)NC(=S)NC3=O)c3ccccc32)c1`, the inhibition was 7%.

`COc1ccc(/C=C2/C(=O)NC(=O)N(Cc3ccco3)C2=O)cc1C`: the inhibition is 12%.

As for `O=C(N=NC(=O)c1ccccc1O)c1ccc(-n2c(O)c3ccccc3c2O)cc1`, the inhibition was 8%.

On to `CC(C)(C)NCCOc1ccc(Cl)cc1Cl`, for which the inhibition is 0%.

Take `C=CCOc1ccc(/C=C2\SC(N3CCN(c4ccccc4)CC3)=NC2=O)cc1`: the inhibition is 13%.

As for `COc1cc(/C=C2/SC(=S)NC2=O)ccc1OC(C)C`, the inhibition is 1%.

Turning to `O=C(c1cc(Cl)ccc1Cl)N1CCN(c2ccccc2)CC1`, the inhibition is 5%.

In the case of `CC(=O)C(=Nc1ccc(C)cc1C)NNc1ccc(Cl)c(C(N)=O)c1`, the inhibition is 11%.

For the molecule `Cc1ccc(NC(=O)c2c(NC(=O)C(F)(F)F)sc3c2CCC3)c(C)c1`, the inhibition was 13%.

For `COc1ccc(OC)c(NC(=O)c2ccc(N(C)S(=O)(=O)c3ccccc3)cc2)c1`, the inhibition was 13%.

Take `O=C(CSc1nc2ccc(N3C(=O)c4ccccc4C3=O)cc2s1)c1ccc(Cl)cc1`: the inhibition is 56% (active).

On to `CCOP(=O)(CN1CCN(CP(=O)(OCC)OCC)CC1)OCC`, for which the inhibition was 2%.

Consider `CCCOc1ccc(/C=C2/C(=O)NC(=O)N2C(C)=O)cc1OC`, for which the inhibition is 0%.

Turning to `CC(C)(Cc1ccc(O)cc1)NC(=O)Cc1ccccc1`, the inhibition was 6%.

`CCOC(=O)/C(=N/Nc1cccc(C)c1)c1csc(N)n1`: the inhibition is 10%.

As to `Cc1ccc(/C(O)=C/c2nc3ccc([N+](=O)[O-])cc3oc2=O)o1`, the inhibition is 10%.

As for `CCOc1cc(/C=C(\C#N)c2ccc([N+](=O)[O-])cc2)ccc1O`, the inhibition was 8%.

As to `COc1ccc(N/C(C)=C/C(=O)ONC(=O)c2ccccc2)cc1`, the inhibition is 5%.

Turning to `O=C1NC(=S)NC(=O)C1=Cc1ccc(OCc2cccc3ccccc23)c(Br)c1`, the inhibition is 54% (active).

Consider `O=C(Cc1ccccc1)Nc1ccc2nn(-c3ccc(Cl)cc3)nc2c1`, for which the inhibition was 37%.

As to `c1ccc(Nc2nc(-c3ccccc3)[n+](-c3ccccc3)s2)cc1`, the inhibition is 30%.

With `O=CNC(NC(=S)Nc1cc(Cl)ccc1Cl)C(Cl)(Cl)Cl` (stereo unspecified), the inhibition is 17%.

With `O=C(NC(=S)Nc1ccc2oc(-c3ccc(Cl)cc3)nc2c1)c1ccc(F)cc1`, the inhibition is 57% (active).

For `Cc1ccc(N2C(=O)/C(=C/c3ccc(F)cc3)SC2=S)cc1C`, the inhibition was 6%.

Consider `CCOc1cc(C)cc2oc(=O)c(Cc3ccccc3)c(C)c12`, for which the inhibition is 46%.

Take `CC(Nc1cc(N2CCN(C)CC2)ccc1[N+](=O)[O-])c1ccc(Br)cc1` (stereo unspecified): the inhibition is 9%.

For the molecule `COc1cccc(C(=O)N2c3ccc(C)cc3-c3c(ssc3=S)C2(C)C)c1`, the inhibition was 13%.

`COc1cccc2cc(-c3csc(Nc4ccccc4C)n3)c(=O)oc12`: the inhibition was 20%.

With `O=C(NCCc1ccccc1)/C(=C/c1ccco1)c1ccccc1`, the inhibition was 2%.

`COc1ccc(C(=O)NC(=S)Nc2ccc3oc(-c4ccc(OC)c(Cl)c4)nc3c2)cc1`: the inhibition was 20%.

For the molecule `CCOc1ccc(/C=N/NC(=O)c2cc(-c3ccc4ccccc4c3)n[nH]2)cc1`, the inhibition is 14%.

In the case of `O=C(Nc1ccc(Cl)cc1)c1ccc(Br)o1`, the inhibition is 8%.

In the case of `O=C(N/N=C/c1ccc([N+](=O)[O-])cc1)c1cc(-c2ccc3ccccc3c2)n[nH]1`, the inhibition is 50% (active).

For the molecule `CCOC(=O)C1=C(C)NC(=S)NC1c1ccc(Cl)c(Cl)c1` (stereo unspecified), the inhibition is 7%.

Take `CC(=O)Nc1ccc(NC(=S)NC(=O)c2cccc(Br)c2)cc1`: the inhibition is 0%.

In the case of `O=C(c1cccc(Br)c1)N1N=C(c2ccccc2)CC1(O)C(F)(F)F` (stereo unspecified), the inhibition is 50% (active).

`O=C(/C=C/c1cccc([N+](=O)[O-])c1)Nc1ccc2nn(-c3ccccc3)nc2c1`: the inhibition is 43%.

In the case of `COc1cccc(Nc2nc(-c3cc4cc(Br)ccc4oc3=O)cs2)c1`, the inhibition was 12%.

On to `COc1cc([N+](=O)[O-])ccc1-c1ccc(C(=O)Nc2ccc(NC(C)=O)cc2)o1`, for which the inhibition is 26%.

In the case of `Cc1cccc(C(=O)NN=C2CCCCC2)c1`, the inhibition is 7%.

On to `Clc1cc(-c2ccccc2)nc(-c2ccccc2)n1`, for which the inhibition is 24%.

As for `Cc1[nH]n(-c2ccccc2)c(=O)c1N=Nc1ccccc1Br`, the inhibition was 5%.

For `O=C1N=c2ccccc2=C1c1sc(=S)n(-c2ccc(F)cc2)c1O`, the inhibition was 12%.

Consider `Cc1ccc(-c2cc(=O)c3cc(C)ccc3o2)cc1`, for which the inhibition was 11%.

For `O=C(Nc1ccc(NC(=O)c2cccc3ccccc23)cc1)c1ccccc1`, the inhibition was 6%.

Regarding `Cc1ccc(-c2nc3cc(Cl)ccc3o2)cc1NC(=O)Cc1ccccc1`, the inhibition is 55% (active).

For `Cc1ccccc1C(=O)NNC(=S)Nc1ccccc1`, the inhibition is 7%.

In the case of `COc1ccc(C2CC(=O)C=C(Nc3ccccc3N)C2)cc1OC` (stereo unspecified), the inhibition was 10%.

For the molecule `COc1cc([N+](=O)[O-])ccc1NC(=S)NC(=O)c1ccccc1`, the inhibition is 3%.

Take `O=[N+]([O-])c1ccc(C=Nn2c(-c3ccc(Cl)cc3Cl)n[nH]c2=S)cc1`: the inhibition is 51% (active).

With `O=C(COc1ccccc1)Nc1ccc2oc(-c3ccc(Cl)cc3)nc2c1`, the inhibition is 49%.

With `Cc1cc2nc(-c3ccc(NC(=O)c4ccc(-c5ccccc5[N+](=O)[O-])o4)cc3)oc2cc1C`, the inhibition was 52% (active).

As to `CCOc1ccc(C(=O)NC(=S)Nc2ccc(Br)cn2)cc1Cl`, the inhibition was 56% (active).

For the molecule `Cc1coc2cc3oc(=O)cc(C)c3cc12`, the inhibition is 7%.

For `Cc1c(Cc2ccccc2)c(=O)oc2c(C)c(OS(C)(=O)=O)ccc12`, the inhibition was 0%.

`CC1=C(C(=O)OCc2ccccc2)C(c2ccc(C)s2)NC(=O)N1` (stereo unspecified): the inhibition was 55% (active).

For the molecule `Cc1ccc(S(=O)(=O)c2ccc(C)c(S(N)(=O)=O)c2)cc1S(N)(=O)=O`, the inhibition is 0%.

With `Cc1c(Cl)cccc1-c1ccc(C(=O)Nc2cccc(-c3nc4ccccc4o3)c2)o1`, the inhibition is 10%.

`CCOC(=O)C1=C(O)/C(=C/c2ccc(Br)cc2)SC1=Nc1ccccc1`: the inhibition is 5%.

The term inhibition denotes the drop in the measured response relative to a control, in per cent.
